Mtb hypoxia rep: inhibitors of hypoxia-regulated fluorescent reporter in Mycobacterium tuberculosis; fluorescence inhibition, % (no concentration beside the values); M. tuberculosis hypoxia-regulated fluorescent reporter, fluorescence; 300,000 tested, 0.1% active; in the data active = fluorescence inhibition mostly above about 23%, no sharp cut-off; inactive = mostly below about 17%
PfHsp40 yeast: restores yeast growth despite PfHsp40 toxicity; growth rescue, % at 12.5 µM; AID 504582; 340,000 tested, 0.68% active; S. cerevisiae expressing PfHsp40, growth rescue, ATP luminescence; in the data active = growth rescue above about 28%, passing the limit was not always enough;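 also: yeast W303a lacking pdr1 and pdr3 grown in galactose medium; growth measured after three days at 30 °C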
ugtP null kill: kills S. aureus RN4220 lacking UgtP. S. aureus RN4220 ugtP deletion, OD600 growth, 16 h. growth inhibition, % (test concentration not listed). 330,000 tested, 0.54% active. AID 1259309; in the data active = growth inhibition above about 68%;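 also: plate controls were untreated wells for no effect and antibiotic for full effect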
CCHF vOTU inh: CCHFV vOTU protease inhibition | 370,000 tested, 0.55% active | inhibition, % at 11.5 µM | Pep-AMC fluorescence; in the data active = inhibition above about 30%; also: 0% = vehicle wells with enzyme and 100% = no enzyme wells
Sa RN4220 lethal: kills Staphylococcus aureus RN4220; inhibition, % (no concentration beside the values); S. aureus RN4220 growth, OD600, 16 h; 330,000 tested, 0.33% active; in the data active = inhibition above about 85%;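 also: plate controls were untreated cells for no effect and reference antibiotic for full effect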
BH1578 lux ind: quorum light induction in luxS cqsA deficient V. cholerae; activation, % at 18.7 µM; V. cholerae BH1578 lux reporter, luminescence, 6 h; 350,000 tested, 0.16% active; in the data active = activation mostly above about 9.7%, no sharp cut-off
* = called active by the depositor; i = inactive; ? = inconclusive; nt = no result given; ! = not confirmed by another sample. Compounds with a hit are over-represented: about 1.7% of the library has one in this group of screens.

SMILES | Mtb hypoxia rep | PfHsp40 yeast | ugtP null kill | CCHF vOTU inh | Sa RN4220 lethal | BH1578 lux ind
O=C(O)C(Cc1ccccc1)N1C(=O)c2c(Cl)c(Cl)c(Cl)c(Cl)c2C1=O (stereo not given) | 2.8 | 1.4 | 85.9*! | 14.7 | 39.2 | -0.8
O=C(NN=C1CC(=NNC(=O)c2ccncc2)c2ccccc21)c1ccncc1 | 20.2 | nt | 6.2 | nt | 7.1 | nt
Cc1c(CCOC(=O)C2C3CC4CC(C3)CC2C4)sc[n+]1CC(=O)c1ccc(Br)cc1 (stereo not given) | 12.9 | 1.2 | -13.6 | 7.8 | 92.4*! | -3.4
CCN(CC)S(=O)(=O)c1ccc(-c2nnc(SCc3nnc(-c4ccc(C)cc4)o3)o2)cc1 | -3.1 | -0.4 | -5.6 | 20.2 | 6.0 | -4.8
CCCNc1nc(-c2cc(C(=O)Nc3ccccc3)on2)cc(C(C)C)n1 | nt | 364.8* | nt | 9.2 | nt | -0.3
N#CC1(Nc2ccccc2)C(=O)Nc2ccccc21 (stereo not given) | 55.8* | -0.1 | -3.1 | 5.7 | -4.0 | -0.6
NS(=O)(=O)c1cccc(NC(=O)COC(=O)c2ccc(S(=O)(=O)N3CCOCC3)cc2)c1 | 12.3* | -0.2 | 0.4 | 0.5 | 1.7 | i
O=C(Nn1c(COc2ccccc2)nc2ccccc2c1=O)C(Cl)(Cl)Cl | 11.6 | -0.1 | 100.0* | -5.4 | 99.5* | -10.0
CC1CCC(C(C)C)C(OC(=O)COC(=O)c2ccc(N)cc2)C1 (stereo not given) | 1.9 | 1.5 | 82.5 | -3.7 | 4.9 | i
NC(=O)C1CC2(CC(c3cccc(NC(=O)COc4ccc(Cl)cc4)c3)=NO2)CN1C(=O)C(c1ccccc1)c1ccccc1 (stereo not given) | 3.9 | nt | 6.7 | nt | -5.5 | nt
CCCCOc1ccc(-c2nc(C=Nc3nccs3)c(O)o2)cc1 | -2.3 | nt | -0.6 | nt | 1.5 | nt
CCOC(=O)Cc1csc(NC(=O)c2c(O)c3ccccc3n(CCC(C)C)c2=O)n1 | 19.1 | -1.3 | 99.9* | -20.2 | 96.3* | -0.4
CCOc1ccc(CN=C(N)N=C(N)N)cc1Cl | nt | 1.0 | 4.2 | 19.2 | 0.6 | 3.3
O=C(N/N=C\c1ccc(F)cc1)c1ccc(F)cc1 | nt | -0.5 | nt | 3.3 | nt | -1.3
CC(CC(=O)Nc1cccc(C(F)(F)F)c1)=NNC(=O)C1CCCCC1 | 4.6 | nt | 4.2 | nt | 6.5 | nt
Cc1ccc(C)c(/C=C/C(=O)c2ccccc(=O)c2O)c1 | 5.4 | 223.7* | -6.2 | 22.7 | 13.6 | -0.3
COC(=O)[C@]1(Cc2ccccc2)N[C@H](CN(C)C(=O)c2ccc(C)cc2)[C@@H]2C(=O)N(Cc3ccccc3)C(=O)[C@@H]21 | 0.4 | 47.4* | 2.8 | 4.7 | 0.5 | -1.0
COC(=O)CCc1c(C)[nH]c(=S)[nH]c1=O | nt | -1.3 | -7.3 | 17.2 | -2.2 | -1.7
CC=C(C)C(=O)Nc1cccc(C2=NOC3(C2)CC(C(N)=O)N(C(=O)Cc2ccc([N+](=O)[O-])cc2)C3)c1 (stereo not given) | 22.1 | nt | 5.0 | nt | 2.9 | nt
CCOc1cccc(CNc2nnnn2C)c1 | 7.7 | 1.0 | 12.3 | 1.0 | -0.4 | 6.1
O=C(Nc1ccccc1N(C(=O)c1ccco1)S(=O)(=O)c1cccs1)c1ccco1 | nt | 40.5* | 1.9 | 6.7 | 6.8 | -0.9
Cc1ccc(Cn2ccc(=O)c(Cc3c(Cl)cccc3Cl)c2C)cc1 | 8.1 | 0.9 | 100.6* | -3.0 | 100.3* | i
C=C(C)C1CC=C(C)C(=NNC(=O)c2cccc([N+](=O)[O-])c2)C1 (stereo not given) | 4.4 | nt | -5.7 | nt | 3.1 | nt
COc1ccc(OC)c(/C=C2\SC(=S)N(NS(=O)(=O)c3ccccc3)C2=O)c1 | -9.9 | 0.6 | 4.7 | 24.7 | 32.6 | i
CCN(Cc1ccccc1)C(=O)CSc1nc(C)cc(C)c1C#N | 12.2 | 128.6* | 9.9 | 7.6 | 4.0 | -0.2
SMILES | Mtb hypoxia rep | PfHsp40 yeast | ugtP null kill | CCHF vOTU inh | Sa RN4220 lethal | BH1578 lux ind
Cc1ccc(-c2cc(-c3ccc(F)cc3)n[nH]2)c(O)c1 | 8.1 | 180.3* | 48.2 | -8.7 | -12.8 | i
O=C1NC(=S)SC1=Cc1ccccc1Br | 20.9 | ? | 100.1* | 21.6 | 100.0* | -3.8
CCN(CCNC(=O)C1CCN(S(=O)(=O)CC)CC1)c1ccccc1 | 13.6 | 0.1 | 2.2 | 9.3 | 6.2 | -1.7
NNC(=O)c1ccc([N+](=O)[O-])c(CS(=O)(=O)c2ccc(Cl)cc2)c1 | nt | 0.6 | 2.4 | 7.0 | 2.7 | -0.1
N/C(=N\OC(=O)c1ccc2ccccc2c1)c1ccncc1 | 5.8 | 0.8 | -8.3 | -10.1 | 3.0 | 2.3
O=C(CCC1CCCC1)c1c(O)c2ccccc2oc1=O | 0.9 | 0.7 | 99.5* | 6.5 | 100.1* | -0.3
O=C(Nc1ccc(NC(=O)c2cccs2)cc1)c1ccc2c(c1)OCCO2 | 10.9 | -0.1 | 15.4 | -6.4 | 6.9 | -2.1
O=C(NN=Cc1ccccn1)c1cccc(C(=O)NN=Cc2ccccn2)n1 | 4.8 | nt | 4.1 | nt | 1.4 | nt
Cc1ccc(N(C)c2nc(N)nc(N)c2N=O)cc1 | nt | nt | nt | 60.7* | nt | nt
CCNc1cc(O)ccc1C | nt | 76.8* | nt | nt | nt | -0.3
C=CCC[C@@H](Cc1ccc(F)cc1)C(=O)OC[C@@H]1CCCN1C(=O)[C@@H](CC=C)CC(=O)N[C@@H](CO)Cc1ccccc1 | nt | 40.8* | nt | 23.3 | nt | -0.4
Cc1ccccc1OCc1n(CC(=O)OC2CC(C)CCC2C(C)C)c2ccccc2[n+]1C (stereo not given) | nt | 9.6 | 100.8* | 10.4 | 100.1* | -0.4
O=C(Nc1ccccc1)Nc1ccncc1 | 1.5 | -1.0 | 2.6 | -12.4 | 0.8 | -0.2
CS(=O)(=O)N1CCN(c2ccc(NC(=S)NC(=O)c3ccc4c(c3)OCO4)cc2)CC1 | -2.2 | 0.0 | 92.7* | -3.1 | 6.6 | 0.5
CC1=CC(=C2C(=O)NC(=S)NC2=O)C=C(C(F)(F)F)N1Cc1ccccc1 | -11.9 | 0.7 | 9.7 | -3.8 | 3.3 | 266.6*
CC[n+]1c(/C=C/c2ccc(OC(C)=O)c(OC)c2)ccc2ccccc21 | -3.2 | 0.8 | 7.8 | -2.5 | 2.4 | -1.4
CC1CCC(C(C)C)C(OC(=O)COC(=O)c2ccccc2N)C1 (stereo not given) | 7.0 | 1.3 | 94.2* | 8.4 | -1.1 | i
O=c1c2ccccc2nc(/C=C/c2ccccc2)n1-c1ccc(O)cc1 | 17.9 | 1.7 | 3.9 | -13.2 | 28.9 | -8.3
O=C(c1ccc(CS(=O)Cc2ccc(Cl)cc2)o1)N1CCN(C2CCCCC2)CC1 (stereo not given) | nt | nt | nt | -2.4 | nt | i
COc1cccc(C=NNC(=O)c2cc3c(OC)cccc3[nH]2)c1OC | 17.7 | nt | -1.7 | nt | 2.9 | nt
O=[N+]([O-])c1cc(C(F)(F)F)cc([N+](=O)[O-])c1NCCNC(=S)Nc1ccc(Cl)c(Cl)c1 | 5.0 | 2.1 | 99.9* | 13.1 | 98.7* | -0.5

High-throughput results (PubChem BioAssay)
